{"source": "PubChem BioAssay (Tox21)", "note": "Records with an inconclusive call do not appear. Entries that show only a call come without a potency. A number with no mark means an inactive call. Activity calls are given as the source filed them. Calls follow the shape of the dose curve; as a rule, active = well fitted activation curve with a large enough effect in the repeat runs; inconclusive = weak or mixed curves; inactive = flat fitted curve, though single readings scatter. Potency is read from the fitted curve at half-maximal effect.", "data": [{"assay": "A CellTox Green Cytotoxicity Assay to monitor cytotoxicity in HepG2 cells - 24 hour (AID 1224878); also: nearly all actives have a fitted effect of over 45% in size", "conditions": "CellTox Green fluorescence; series mostly up to 76.8 µM", "text": "National Center for Advancing Translational Sciences [NCATS]\nNIH Chemical Genomics Center [NCGC]\nU.S. Environmental Protection Agency [EPA]\nNational Institutes of Environmental Health Sciences [NIEHS]\nNational Toxicology Program [NTP]\nCell-based models are critical for drug discovery. Determining the natural cytotoxic effects resulting from test compounds is an essential research activity. A CellTox Green Cytotoxicity Assay to monitor cytotoxicity in real time of continues cell culture during 40 hours of the compound treatment was used to screen Tox21 10K library compounds in HepG2 cells. CellTox Green Cytotoxicity Assay is a nonlytic, homogeneous, biofluorescent method to measure cytotoxicity in cell culture after experimental manipulation. The assay system uses a proprietary asymmetric cyanine dye that is excluded from viable cells but preferentially stains the dead cell's DNA. […] Viable cells produce no appreciable increases in fluorescence. Therefore, the fluorescence signal produced by the binding interaction with dead cell DNA is proportional to cytotoxicity.\nThe mixture of HepG2 cell suspension and reagents were dispensed at 600cells/6 ul/well in 1536-well tissue culture treated black solid bottom plates using a Multidrop dispenser. After the assay plates were incubated at a 37 C/5% CO2 incubator for 5 hours, 23 nL of compounds dissolved in DMSO, positive and negative controls was transferred to the assay plate by a pintool work station. The plates were incubated at 37 C for 40 hours. The fluorescence intensity were measured at 0h, 8h, 16h, 24h, 32h and 40h time points using ViewLux plate reader during compound treatment.", "values": [{"smiles": "CCOC(=O)C(F)(F)F", "Potency": "inactive"}, {"smiles": "CCC(C)c1cc(C(C)(C)C)c(O)c(C(C)(C)C)c1", "note": "(stereo not given)", "Potency": "inactive"}, {"smiles": "NCC(=O)O", "cytotoxicity": "7.92% [at 15.8 µM]"}, {"smiles": "CCCCCCOC(=O)NC(=N)c1ccc(NCc2nc3cc(C(=O)N(CCC(=O)OCC)c4ccccn4)ccc3n2C)cc1", "Potency": "23.9 µM (active)"}, {"smiles": "Brc1c2ccccc2cc2ccccc12", "Potency": "inactive"}, {"smiles": "Nc1cccc([N+](=O)[O-])c1", "Potency": "inactive"}, {"smiles": "CN(C)CCCN1c2ccccc2Sc2ccccc21", "Potency": "26.8 µM (active)"}, {"smiles": "Cc1c(N)cccc1[N+](=O)[O-]", "Potency": "inactive"}, {"smiles": "CCOc1ccc(O)cc1", "Potency": "inactive"}, {"smiles": "O=S(=O)(Oc1ccc(Cl)cc1)c1ccccc1", "Potency": "inactive"}, {"smiles": "CC(COCCO)OCCO", "note": "(stereo not given)", "Potency": "inactive"}, {"smiles": "Cc1cccc(Nc2ccccc2)c1", "Potency": "38.9 µM (active)"}, {"smiles": "CCN(CC)c1ccc2c(-c3ccccc3C(=O)O)c3ccc(=[N+](CC)CC)cc-3oc2c1", "Potency": "21.9 µM (active)"}, {"smiles": "CC(CC=O)c1ccccc1", "note": "(stereo not given)", "Potency": "inactive"}, {"smiles": "CNCCCCOc1ccccc1Cc1ccccc1", "Potency": "23.9 µM (active)"}, {"smiles": "CCCCC(CC)COC(=O)COc1ccc(Cl)cc1Cl", "note": "(stereo not given)", "Potency": "inactive"}, {"smiles": "C[C@@H](c1ncncc1F)C(O)(Cn1cncn1)c1ccc(F)cc1F", "note": "(stereo not given in full)", "Potency": "inactive"}, {"smiles": "CC1=CC=C(C(C)C)CC1", "Potency": "inactive"}, {"smiles": "NC(=O)C(c1ccccc1)(c1ccccc1)[C@@H]1CCN(CCc2ccc3c(c2)CCO3)C1", "Potency": "21.3 µM (active)"}, {"smiles": "Cc1oc(-c2ccccc2)nc1CCOc1cccc2c1ccn2CCC(=O)O", "Potency": "inactive"}, {"smiles": "C/C=C(/C(=C/C)c1ccc(OC(C)=O)cc1)c1ccc(OC(C)=O)cc1", "Potency": "inactive"}, {"smiles": "CCCCOC(=O)CCCCCCCC(=O)OCCCC", "Potency": "inactive"}, {"smiles": "c1ccc(-c2ccccn2)nc1", "Potency": "inactive"}, {"smiles": "Cc1ccc(C(=O)Oc2ccc(C(O)CNC(C)(C)C)cc2OC(=O)c2ccc(C)cc2)cc1", "note": "(stereo not given)", "Potency": "21.3 µM (active)"}, {"smiles": "C=CC1CC2C=CC1C2", "note": "(stereo not given)", "Potency": "inactive"}, {"smiles": "COc1cc(Cl)ccc1Oc1ccc(Cl)cc1Cl", "Potency": "inactive"}, {"smiles": "C[N+](C)(C)CCOC(=O)CCC(=O)OCC[N+](C)(C)C", "Potency": "inactive"}, {"smiles": "CC1OC(=O)C(C)OC1=O", "note": "(stereo not given)", "Potency": "inactive"}, {"smiles": "CCCCC/C=C\\C/C=C\\CCCCCCCC(=O)NC(C)c1ccccc1", "note": "(stereo not given)", "Potency": "inactive"}, {"smiles": "CCOC(=O)COC(=O)c1cc(Oc2ccc(C(F)(F)F)cc2Cl)ccc1[N+](=O)[O-]", "Potency": "inactive"}, {"smiles": "CCOC(=O)NCCOc1ccc(Oc2ccccc2)cc1", "Potency": "inactive"}, {"smiles": "COc1ccc(-c2nc3ccc(C4=NNC(=O)CC4C)cc3[nH]2)cc1", "note": "(stereo not given)", "Potency": "inactive"}, {"smiles": "CCO[C@H](Cc1ccc(OCCc2ccc(OS(C)(=O)=O)cc2)cc1)C(=O)O", "Potency": "inactive"}, {"smiles": "CCOC(=O)c1cccnc1", "Potency": "inactive"}, {"smiles": "CC(C)(O)c1ccc(CNC(=O)c2cccnc2Oc2ccc(F)cc2)cc1", "Potency": "inactive"}, {"smiles": "O=C1c2ccccc2S(=O)(=O)N1CCCCN1CCN(c2ncccn2)CC1", "Potency": "inactive"}, {"smiles": "COc1ccc(C(=O)c2ccc(OC)cc2O)c(O)c1", "Potency": "inactive"}, {"smiles": "OCc1cc(C(O)CNCCCCCCOCCCCc2ccccc2)ccc1O", "note": "(stereo not given)", "Potency": "23.9 µM (active)"}, {"smiles": "CO[C@@H]1[C@H](OC(=O)/C=C/C=C/C=C/C=C/C(=O)O)CC[C@]2(CO2)[C@H]1[C@@]1(C)O[C@@H]1CC=C(C)C", "Potency": "inactive"}, {"smiles": "O=C(O)C1(C(=O)O)CCC1.[NH2-].[NH2-].[Pt+2]", "Potency": "inactive"}]}]}
